Where a name gives a salt, the structure may show the parent alone.

Our source for the startle values is the supplement of paper PMC9950053.

For this experiment, the system named is Danio rerio larvae (5 dpf). Nature of the experiment: startle (activity period 16 minus period 15, 20-s interval sound) minus DMSO control (percentage points); higher = stronger startle response than DMSO larvae. Particulars: 10 µM; exposure time: 3 h pre-incubation + 3 h imaging. The procedure:
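Wild-type 5 dpf zebrafish larvae (n=48 per drug, 96-well plates, 28.5 °C) were exposed to Tocris FDA-approved library compounds at 10 µM (0.1% DMSO) for 3 h before and 3 h during imaging. Images were taken every 6 s during visual (moving coloured lines) and acoustic stimuli, and larvae were tracked with the DeepLabCut-based Z-LaP Tracker. Each behavioural measure is the treated-group mean minus the DMSO vehicle control mean (n=844), in percentage points. This mapping covers compounds with 4-character plate codes.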
Turning to `C[C@]12CC[C@@H]3c4ccc(O)cc4C[C@@H](CCCCCCCCC[S+]([O-])CCCC(F)(F)C(F)(F)F)[C@H]3[C@@H]1CC[C@@H]2O` (stereo not given in full), the startle was -0.0663.

On to `CC#C[C@]1(O)CC[C@H]2[C@@H]3CCC4=CC(=O)CCC4=C3[C@@H](c3ccc(N(C)C)cc3)C[C@@]21C` [Mifepristone], for which the startle was 0.533.

`CN1CCN2c3ncccc3Cc3ccccc3C2C1` (stereo not given) [Mirtazapine]: the startle is -6.05.

For `N[C@@H]1[C@H]2CN(c3nc4c(cc3F)c(=O)c(C(=O)O)cn4-c3ccc(F)cc3F)C[C@@H]12` [Trovafloxacin mesylate], the startle was -8.4.

Take `CCOC(=O)C1=C(C)NC(C)=C(C(=O)OC)C1c1cccc(Cl)c1Cl` (stereo not given) [Felodipine]: the startle was 7.93.

In the case of `CC(C)CN(C[C@@H](O)[C@H](Cc1ccccc1)NC(=O)O[C@H]1CO[C@H]2OCC[C@H]21)S(=O)(=O)c1ccc(N)cc1` [Darunavir], the startle is -0.93.

With `CC(=O)S[C@@H]1CC2=CC(=O)CC[C@]2(C)[C@H]2CC[C@@]3(C)[C@@H](CC[C@@]34CCC(=O)O4)[C@H]12` [Spironolactone], the startle is 2.27.

For the compound `COc1ccc(Cl)cc1C(=O)NCCc1ccc(S(=O)(=O)NC(=O)NC2CCCCC2)cc1` [Glibenclamide], the startle was 8.34.

`CN(CCOc1ccc(CC2SC(=O)NC2=O)cc1)c1ccccn1` (stereo not given) [Rosiglitazone]: the startle is -1.31.

`Cc1cn([C@H]2C=C[C@@H](CO)O2)c(=O)[nH]c1=O` [Stavudine]: the startle came to 0.235.

For `Nc1nc(F)nc2c1ncn2[C@@H]1O[C@H](CO)[C@@H](O)[C@@H]1O` [Fludarabine], the startle was 4.52.

For the compound `CCCCNc1cc(C(=O)O)cc(S(N)(=O)=O)c1Oc1ccccc1` [Bumetanide], the startle was determined as 3.28.

Turning to `Nc1nc2c(ncn2COCCO)c(=O)[nH]1` [Acyclovir], the startle is -0.609.

Consider `CCOc1ccccc1OCCN[C@H](C)Cc1ccc(OC)c(S(N)(=O)=O)c1` [Tamsulosin hydrochloride], for which the startle is 1.92.

For the compound `CCC(C)(C)C(=O)O[C@H]1C[C@@H](C)C=C2C=C[C@H](C)[C@H](CC[C@@H]3C[C@@H](O)CC(=O)O3)[C@H]21` [Simvastatin], the startle stood at 3.93.

With `CCOc1cc(CC(=O)N[C@@H](CC(C)C)c2ccccc2N2CCCCC2)ccc1C(=O)O` [Repaglinide], the startle is -4.11.

For the compound `Nc1ccn([C@@H]2O[C@H](CO)[C@@H](O)C2(F)F)c(=O)n1` [Gemcitabine hydrochloride], the startle was found to be 2.17.

Regarding `Clc1ccccc1C(c1ccccc1)(c1ccccc1)n1ccnc1` [Clotrimazole], the startle is 4.43.

Regarding `COC(c1ccccc1)(c1ccccc1)[C@H](Oc1nc(C)cc(C)n1)C(=O)O` [Ambrisentan], the startle is 6.56.

For the compound `CCOC(=O)c1ncn2c1CN(C)C(=O)c1cc(F)ccc1-2` [Flumazenil], the startle is -0.637.

For the compound `CC1(C)O[C@@H]2[C@@H](CO[C@@]3(COS(N)(=O)=O)OC(C)(C)O[C@@H]23)O1` [Topiramate], the startle is -0.863.

Consider `COCCCOc1cc(C[C@@H](C[C@H](N)[C@@H](O)C[C@H](C(=O)NCC(C)(C)C(N)=O)C(C)C)C(C)C)ccc1OC` [Aliskiren hemifumarate], for which the startle came to 0.496.

Take `COc1cc2nc(N3CCN(C(=O)C4COc5ccccc5O4)CC3)nc(N)c2cc1OC` (stereo not given) [Doxazosin mesylate]: the startle amounted to 6.47.

Take `CC[C@H](C)C(=O)O[C@H]1C[C@@H](C)C=C2C=C[C@H](C)[C@H](CC[C@@H]3C[C@@H](O)CC(=O)O3)[C@H]21` [Lovastatin]: the startle is -1.2.

With `CC(C)(C(=O)c1cccnc1)c1cccnc1` [Metyrapone], the startle is -0.289.

On to `O=C(O)c1cc(/N=N/c2ccc(S(=O)(=O)Nc3ccccn3)cc2)ccc1O` [Sulfasalazine], for which the startle is -1.

For the compound `O=C(O[C@@H]1C[C@@H]2C[C@H]3C[C@H](C1)N2CC3=O)c1c[nH]c2ccccc12` [Dolasetron mesylate], the startle was 0.504.

As for `OCCN(CCO)c1nc(N2CCCCC2)c2nc(N(CCO)CCO)nc(N3CCCCC3)c2n1` [Dipyridamole], the startle amounted to 7.7.

With `CCCCC1=NC2(CCCC2)C(=O)N1Cc1ccc(-c2ccccc2-c2nnn[nH]2)cc1` [Irbesartan], the startle amounted to 3.4.

With `CCCCCCCCc1ccc(CCC(N)(CO)CO)cc1`, the startle was -6.92.

For the compound `C#C[C@]1(O)CC[C@H]2[C@@H]3CCC4=CC(=O)CC[C@@H]4[C@H]3CC[C@@]21CC` [Levonorgestrel], the startle is -4.23.

As for `Nc1cc(N2CCCCC2)nc(N)[n+]1[O-]` [Minoxidil], the startle is -1.64.

On to `O=C1CCc2cc(OCCCCc3nnnn3C3CCCCC3)ccc2N1` [Cilostazol], for which the startle came to 1.37.

For the compound `CC(C)c1nc(CN(C)C(=O)N[C@H](C(=O)N[C@@H](Cc2ccccc2)C[C@H](O)[C@H](Cc2ccccc2)NC(=O)OCc2cncs2)C(C)C)cs1` [Ritonavir], the startle stood at 1.44.

Turning to `CS(=O)(=O)CCNCc1ccc(-c2ccc3ncnc(Nc4ccc(OCc5cccc(F)c5)c(Cl)c4)c3c2)o1` [Lapatinib], the startle was -0.148.

Regarding `CC(C)n1c(/C=C/C(O)CC(O)CC(=O)O)c(-c2ccc(F)cc2)c2ccccc21` (stereo not given) [Fluvastatin sodium], the startle amounted to 3.68.

With `Nc1ncn([C@@H]2O[C@H](CO)[C@@H](O)[C@H]2O)c(=O)n1` [5-Azacytidine], the startle came out at 2.79.

For the compound `COc1cccc2c1C(=O)c1c(O)c3c(c(O)c1C2=O)C[C@@](O)(C(=O)CO)C[C@@H]3O[C@H]1C[C@H](N)[C@H](O)[C@H](C)O1` [Doxorubicin hydrochloride], the startle worked out at 3.54.

On to `C[C@]12CCC(=O)C=C1CC[C@@H]1[C@@H]2[C@@H](O)C[C@@]2(C)[C@H]1CC[C@]2(O)C(=O)CO` [Hydrocortisone], for which the startle stood at 0.463.

For `CCOC(=O)[C@H](CCc1ccccc1)N[C@@H](C)C(=O)N1[C@H](C(=O)O)C[C@@H]2CCC[C@@H]21` [Ramipril], the startle is -0.503.
